Results from PubChem BioAssay (NCATS).
Records with an inconclusive call do not appear. A number with no mark means an inactive call. Active and inactive are the calls of the source. Calls follow the shape of the dose curve; as a rule, active = well fitted cell-killing curve with a large enough effect; inconclusive = small, poorly fitted or top-dose-only effect; inactive = no such curve, though single readings can be large or run the other way.

Experiment: Quantitative High-Throughput drug screen in 47 multiple myeloma cell lines against the NCATS MIPE library collection: NCIH929_DSMZ cell viability assay (AID 1918978); also: nearly all actives have a fitted effect of over 35% in size
Settings: NCI-H929 myeloma viability, CellTiter-Glo ATP, 48 h; series mostly up to 45.8 µM; viability, % of control: at the top concentration
Text: PI: Beverly A. Mock Ph.D.
Laboratory of Cancer Biology and Genetics,
Center for Cancer Research, National Cancer Institute,
National Institute of Health, Bethesda, Maryland
Drug resistance and disease progression are common in multiple myeloma (MM) patients, underscoring the need for new therapeutic combinations. […] We hypothesized that effective combinations would reduce MYC expression and enhance p16 activity. […] These preclinical data identify potentially useful drug combinations for evaluation in drug-resistant MM and reveal potential mechanisms of combined drug sensitivity.
Described herein is the primary MIPE qHTS used to cherrypick compounds. Validated compounds were then further tested for potential synergistic activiy.
[1] Peat TJ, Gaikwad SM, Dubois W, Gyabaah-Kessie N, Zhang S, Gorjifard S, Phyo Z, Andres M, Hughitt VK, Simpson RM, Miller MA, Girvin AT, Taylor A, Williams D, D'Antonio N, Zhang Y, Rajagopalan A, Flietner E, Wilson K, Zhang X, Shinn P, Klumpp-Thomas C, McKnight C, Itkin Z, Chen L, Kazandijian D, Zhang J, Michalowski AM, Simmons JK, Keats J, Thomas CJ, Mock BA. Drug combinations identified by high-throughput screening promote cell cycle transition and upregulate Smad pathways in myeloma. Cancer Lett. 2023 Aug 1;568:216284. doi: 10.1016/j.canlet.2023.216284. Epub 2023 Jun 24. PMID: 37356470; PMCID: PMC10408729.
SEQUENCE No. (e.g., 1, 2, 3, etc.); […] (e.g., Cells, Incubation, Reagent, etc.); VALUE and DESCRIPTION.
1; Cells; 5 uL; white, solid bottom 1536-well Greiner assay plate.
2; Compounds; 23 nL; Kalypsis pin tool (Wako USA) equipped with a 1536-well pin head to transfer to the assay plates.
3; Incubation; 48 hours; 37C incubation.
4; Reagent;5uL; CellTiter Glo (Promega).
5; Detector; 425V; Luminescence; Viewlux PerkinElmer.
NOTES (numbers refer to Sequence numbers above)
1. The cell-based screening methods employed in this study were like those previously published. Briefly, the corresponding myeloma cell lines were screened in 1,536-well plates with 500 cells, 5-uL per well for inhibition of cell viability (assessed by measuring ATP levels with CellTiterGlo).
2. NCATS MIPE 4.0 library of approved and investigational drugs were added using the Kalypsis pin tool. Wells treated with DMSO only for 100% viability and media only for 0% viability were used as controls.
3. The assay plates were covered and incubated for 48 hours in a 37C, 5% CO2 incubator with controlled humidity.
4. After 48 hours, CellTilter-GloTM luminescent substrate mix (Promega) reagent was added to the assay plate and plates we incubated for 5 min at room temperature.
5. Signal was measured as median relative luminescence units on a ViewLux (PerkinElmer) multiplate reader.
[1] Heske CM, Davis MI, Baumgart JT, Wilson K, Gormally MV, Chen L, Zhang X, Ceribelli M, Duveau DY, Guha R, Ferrer M, Arnaldez FI, Ji J, Tran HL, Zhang Y, Mendoza A, Helman LJ, Thomas CJ. Matrix Screen Identifies Synergistic Combination of PARP Inhibitors and Nicotinamide Phosphoribosyltransferase (NAMPT) Inhibitors in Ewing Sarcoma. Clin Cancer Res. 2017 Dec 1;23(23):7301-7311. doi: 10.1158/1078-0432.CCR-17-1121. Epub 2017 Sep 12. PMID: 28899971; PMCID: PMC6636827.
Potency is read from the fitted curve at half-maximal effect.

| SMILES | viability, % of control | Potency |
| --- | --- | --- |
| CC1(C)[C@H](C(=O)O)N2C(=O)C[C@H]2S1(=O)=O | 127% | – |
| Nc1nc(F)nc2c1ncn2[C@@H]1O[C@H](CO)[C@@H](O)[C@@H]1O | – | 0.209 µM (active) |
| COc1cc2nc(N3CCCN(C)CC3)nc(NC3CCN(Cc4ccccc4)CC3)c2cc1OC | – | 2.64 µM (active) |
| CC(C)OC(=O)C(C(=O)OC(C)C)=C1SC=CS1 | 106% | – |
| NCCCC(O)(P(=O)(O)O)P(=O)(O)O | 98.5% | – |
| CCn1cc(C(=O)O)c(=O)c2cc(F)c(N3CCN(C)CC3)cc21 | 114% | – |
| Cc1cccc(N(C)C(=S)Oc2ccc3ccccc3c2)c1 | 99.8% | – |
| CN(Cc1cc(Br)cc(Br)c1N)C1CCCCC1 | 97% | – |
| CCCc1nc(C)c2c(=O)[nH]c(-c3cc(S(=O)(=O)N4CCN(CC)CC4)ccc3OCC)nn12 | – | 3.72 µM (active) |
| COCCCOc1cc(C[C@@H](C[C@H](N)[C@@H](O)C[C@H](C(=O)NCC(C)(C)C(N)=O)C(C)C)C(C)C)ccc1OC | 91% | – |
| CN(C)CCc1c[nH]c2ccc(C[C@H]3COC(=O)N3)cc12 | 116% | – |
| C[C@@H](CN1CC(=O)NC(=O)C1)N1CC(=O)NC(=O)C1 | – | 16.6 µM (active) |
| Cn1nnc2c(C(N)=O)ncn2c1=O | 143% | – |
| CCCOc1ccc(C(=O)OCCN(CC)CC)cc1N | 94.7% | – |
| OC(Cn1cncn1)(Cn1cncn1)c1ccc(F)cc1F | 122% | – |
| CC(=O)[C@H]1CC[C@H]2[C@@H]3CCC4=CC(=O)CC[C@]4(C)[C@H]3CC[C@]12C | 88.3% | – |
| O=NN(CCCl)C(=O)NC1CCCCC1 | 123% | – |
| CNC1CCCN(c2c(F)cc3c(=O)c(C(=O)O)cn(C4CC4)c3c2OC)C1 (stereo not given) | – | 1.48 µM (active) |
| CN(C)CCc1c[nH]c2ccc(CS(=O)(=O)N3CCCC3)cc12 | 89.3% | – |
| C#CCN[C@@H]1CCc2ccccc21 | 87.9% | – |

| SMILES | viability, % of control | Potency |
| --- | --- | --- |
| O[C@@H](CNC[C@H](O)[C@H]1CCc2cc(F)ccc2O1)[C@@H]1CCc2cc(F)ccc2O1 | – | 23.5 µM (active) |
| CC(N)C12CC3CC(CC(C3)C1)C2 (stereo not given) | 113% | – |
| N[C@@H](Cc1ccc(O)c(O)c1)C(=O)O | 108% | – |
| OCc1ccc(-c2nn(Cc3ccccc3)c3ccccc23)o1 | – | 14.8 µM (active) |
| C[C@]12C=CC(=O)C=C1CC[C@@H]1[C@@H]2C(=O)C[C@@]2(C)[C@H]1CC[C@]2(O)C(=O)CO | 137% [at 23.2 µM] | – |
| COc1cccc(N(C)C(=S)Oc2ccc3c(c2)CCCC3)n1 | 106% | – |
| COc1cc([C@@H]2c3cc4c(cc3[C@H](O)[C@H]3COC(=O)[C@H]23)OCO4)cc(OC)c1OC | 12.1% | – |
| CC(=O)CC(c1ccccc1)c1c(O)c2ccccc2oc1=O (stereo not given) | 121% | – |
| CC(C)(C#N)c1cc(Cn2cncn2)cc(C(C)(C)C#N)c1 | 101% | – |
| CCOc1cc(N)c(Cl)cc1C(=O)NCC1CN(Cc2ccc(F)cc2)CCO1 (stereo not given) | 113% | – |
| COc1cc2c(Nc3ccc(Br)cc3F)ncnc2cc1OCC1CCN(C)CC1 | – | 8.33 µM (active) |
| CCN(C)C(=O)Oc1cccc([C@H](C)N(C)C)c1 | 118% | – |
| O=C(N[C@H](CO)[C@H](O)c1ccc([N+](=O)[O-])cc1)C(Cl)Cl | 137% | – |
| CC1=C(C(=O)O)N2C(=O)[C@@H](NC(=O)C(N)c3ccccc3)[C@H]2SC1 (stereo not given in full) | 91.6% | – |
| CC1=CC(=O)c2ccccc2C1=O | – | 9.35 µM (active) |
| NNC(=O)c1ccncc1 | 92.6% | – |
| CCn1cc(C(=O)O)c(=O)c2cc(F)c(N3CCNCC3)cc21 | 120% | – |
| CNS(=O)(=O)CCc1ccc2[nH]cc(C3CCN(C)CC3)c2c1 | – | 0.332 µM (active) |
| Cc1oc(=O)oc1CN1CCN(c2cc3c(cc2F)c(=O)c(C(=O)O)c2n3C(C)S2)CC1 (stereo not given) | 107% | – |
| N[C@@H](C(=O)N[C@@H]1C(=O)N2C(C(=O)O)=C(Cl)CS[C@H]12)c1ccccc1 | 113% | – |
